Source: PubChem BioAssay (Sanford-Burnham Center for Chemical Genomics)
A3A deaminase: APOBEC3A ssDNA deaminase inhibitors, primary screen, selectivity assay for APOBEC3G inhibitor project, biochemical, FAM/TAMRA oligo cleavage fluorescence; 330,000 compounds, 0.41% hits; DNA dC->dU-editing enzyme APOBEC-3A (Homo sapiens), P31941; inhibition, % at 20 µM; recombinant A3A, FAM/TAMRA ssDNA deamination fluorescence; AID 493011, 2011;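 active = at least 40% inhibition at 20 µM here, with at most 30% in a related deaminase screen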;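 also: plate controls were A3A with DMSO for no effect and wells lacking A3A enzyme for full effect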
Target sequence (P31941 whole entry, looked up): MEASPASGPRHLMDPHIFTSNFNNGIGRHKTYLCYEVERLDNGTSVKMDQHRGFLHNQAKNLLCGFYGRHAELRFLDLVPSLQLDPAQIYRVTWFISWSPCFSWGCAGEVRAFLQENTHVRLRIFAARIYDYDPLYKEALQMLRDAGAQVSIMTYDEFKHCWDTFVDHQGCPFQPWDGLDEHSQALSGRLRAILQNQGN
A3G deaminase: APOBEC3G DNA deaminase inhibitors, primary screen, biochemical, fluorescence, single-stranded DNA substrate, uHTS | DNA dC->dU-editing enzyme APOBEC-3G (Homo sapiens), Q9HC16 | recombinant A3G, ssDNA deamination FAM/TAMRA fluorescence | inhibition, % at 20 µM | 330,000 compounds, 0.28% hits;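 active = inhibition of at least 40% at 20 µM, with no more than 30% in the related APOBEC3A deaminase screen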;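 also: plate controls were DMSO wells with A3G for no effect and wells lacking A3G enzyme for full effect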
Target sequence (Q9HC16 whole entry, looked up): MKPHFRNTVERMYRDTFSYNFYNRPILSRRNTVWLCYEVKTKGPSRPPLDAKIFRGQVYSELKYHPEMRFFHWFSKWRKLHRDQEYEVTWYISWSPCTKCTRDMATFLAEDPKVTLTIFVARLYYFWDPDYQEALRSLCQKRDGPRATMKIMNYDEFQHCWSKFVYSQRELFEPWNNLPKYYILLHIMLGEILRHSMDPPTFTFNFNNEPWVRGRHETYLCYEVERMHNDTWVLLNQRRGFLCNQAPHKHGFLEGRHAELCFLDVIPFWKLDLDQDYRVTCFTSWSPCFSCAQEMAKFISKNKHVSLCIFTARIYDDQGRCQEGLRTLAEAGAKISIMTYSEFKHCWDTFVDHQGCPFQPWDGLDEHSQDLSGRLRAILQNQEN
Neddylation inh: inhibitors of cullin neddylation, primary screen, biochemical, TR-FRET, uHTS, NAE and Ubc12; 360,000 compounds, 0.58% hits; inhibition, % at 25 µM; NEDD8-conjugating enzyme Ubc12 (Homo sapiens) + NEDD8-activating enzyme E1 regulatory …; in the data active = inhibition above about 36%
GC-A act: GC-A stimulated cGMP production enhancers – HEK293 GC-A cells, cGMP TR-FRET, EC30 ANP, primary screen; 0% at EC30 ANP, 100% saturating ANP; AID 1671463, 2021; Atrial natriuretic peptide receptor 1 (Homo sapiens), P16066; 370,000 compounds, 0.14% hits; activation, % at 10 µM; in the data active = activation above about 40%
GC-B act: human GC-B receptor activators, primary screen, HEK293 GC-B cells, cGMP TR-FRET, EC30 CNP | Atrial natriuretic peptide receptor 2 (Homo sapiens), P20594 | 0% at EC30 CNP, 100% saturating CNP | activation, % at 10 µM | 370,000 compounds, 0.11% hits;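 active = activation at 10 µM reaching about 35% in either raw or pattern-adjusted values, limit read from the data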
PfGluPho inh: PfG6PD enzyme inhibitors, primary screen, biochemical, fluorescence intensity, uHTS | glucose-6-phosphate dehydrogenase-6-phosphogluconolactonase (Plasmodium falciparum 3D7) | PfGluPho enzyme, NADPH resazurin-diaphorase fluorescence | inhibition, % at 20 µM | 350,000 compounds, 0.78% hits;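 active = inhibition reaching at least a set limit at 20 µM in the primary screen, cut at about 59% in these data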;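 also: 0% = DMSO wells with substrate and 100% = DMSO wells lacking glucose-6-phosphate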
PfG6PD confirm: PfG6PD inhibitors, hit retest, confirmation, biochemical, fluorescence intensity, single concentration. shares compounds with PfGluPho inh. recombinant PfGluPho, NADPH-diaphorase-resazurin fluorescence. 2,400 compounds, 34% hits. inhibition, % at 20 µM;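 active = inhibition of at least 50% at 20 µM in any single replicate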;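 also: 0% = DMSO with substrate and 100% = DMSO lacking glucose-6-phosphate substrate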
Diaphorase 10uM: diaphorase inhibitors and chemical oxidizers, confirmation, counter-screen for P. falciparum G6PD inhibitor project, biochemical, fluorescence intensity, 10 µM NADPH | inhibition, % at 20 µM | diaphorase-coupled resazurin reduction, NADPH 10 uM | 820 compounds, 39% hits | shares compounds with PfGluPho inh;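 active = average inhibition reaching 50% or more with the compound at 20 µM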;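 also: resorufin red fluorescence formed as diaphorase reduces resazurin using NADPH; 0% = DMSO with enzyme and 100% = DMSO without enzyme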
Diaphorase 30uM: diaphorase inhibitors and chemical oxidizers, confirmation, counter-screen for P. falciparum G6PD inhibitor project, biochemical, fluorescence intensity, 30 µM NADPH; AID 504863, 2011; inhibition, % at 20 µM; shares compounds with PfGluPho inh; 820 compounds, 29% hits; Diaphorase/resazurin coupled assay, resorufin fluorescence;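 active = inhibition averaging 50% or more, tested at 20 µM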;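 also: 0% = DMSO with enzyme and 100% = DMSO wells lacking diaphorase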
* hit, by the source's call; ! = a repeat was not active. Sampled rows, rich in hits. Any-hit rate of the full collection: about 2%.

For Brc1ccc2c(c1)C(c1ccc(N3CCOCC3)cc1)=NNC(c1cccs1)=N2 the results were A3A deaminase 3, A3G deaminase 2, Neddylation inh 23, GC-A act -2, GC-B act -5 and PfGluPho inh -2.
Screening C(=C\c1ccco1)/c1ccc2ccccc2n1 returned A3A deaminase 30, A3G deaminase 18, Neddylation inh 6, GC-A act 3, GC-B act -5, PfGluPho inh 66* and PfG6PD confirm 10.
Screening CC(=O)Nc1ccc(NC(=O)C(C)OC(=O)c2ccccc2NS(=O)(=O)c2cccs2)cc1 (configuration not stated) returned A3A deaminase 3, A3G deaminase -5, Neddylation inh 10, GC-A act -1, GC-B act 5 and PfGluPho inh 52.
Screening COc1cccc(OCCNc2cc(Cl)ccc2[N+](=O)[O-])c1 returned A3A deaminase -4, A3G deaminase -8, Neddylation inh -34, GC-A act 4, GC-B act -6, PfGluPho inh 63* and PfG6PD confirm -12.
For C#CCCN([C@H](C(=O)OC)C(C)C)S(=O)(=O)c1ccccc1Br the results were GC-A act -3 and GC-B act -4.
`Cc1ccc(NNC(=O)Nc2ccc(Cl)cc2)nn1` gave A3A deaminase 1, A3G deaminase 9, Neddylation inh -5, GC-A act 12, GC-B act -1, PfGluPho inh 68* and PfG6PD confirm 26.
`CC(=O)Nc1ccc2nsnc2c1` gave A3A deaminase 0, A3G deaminase -4, Neddylation inh 33, GC-A act 3, GC-B act -1 and PfGluPho inh -5.
CC(C)c1nc2oc3c(NCC4CCCO4)ncnc3c2c2c1COC(C)(C)C2 (configuration not stated) was read as GC-A act 14, GC-B act 0, PfGluPho inh 66* and PfG6PD confirm 37.
Cc1cccc(C(=O)Nc2nnc(S(=O)(=O)N3CCC(C)CC3)s2)c1 was read as A3A deaminase -3, A3G deaminase -7, Neddylation inh -37, GC-A act -11, GC-B act -33, PfGluPho inh 70* and PfG6PD confirm 23.
CCOC(=O)CC(=O)CSc1ccc2nnc(-c3cccc(F)c3)n2n1 was read as A3A deaminase 1, A3G deaminase -4, Neddylation inh 38, GC-A act 0, GC-B act 5 and PfGluPho inh -6.
`COc1ccc(CC(=O)N/N=C(\C)c2cccc(NC(=O)C3CC3)c2)cc1` gave A3A deaminase -6, A3G deaminase 1, Neddylation inh -8, GC-A act 2, GC-B act 1 and PfGluPho inh -15.
`Nc1cccc2c1C(=O)N(CC(=O)NC13CC4CC(CC(C4)C1)C3)C2=O` gave A3A deaminase -2, A3G deaminase 0, GC-A act 1, GC-B act -2 and PfGluPho inh 12.
Screening CCN(Cc1cn(Cc2ccc(C)cc2)nn1)S(=O)(=O)c1ccccc1Br returned GC-A act -2 and GC-B act 6.
C[C@@H](/C=C/C(=O)OC(C)(C)C)Sc1ccc(C(C)(C)C)cc1 was read as GC-A act -5 and GC-B act 0.
`O=C(Nc1nc2c(s1)CCCC2)c1ccc2ncsc2c1` gave A3A deaminase -2, A3G deaminase -4, Neddylation inh 20, GC-A act 0, GC-B act -5, PfGluPho inh 65* and PfG6PD confirm 9.
Screening Nc1ccccc1SC(CC(=O)c1ccccc1)c1cccc([N+](=O)[O-])c1 (configuration not stated) returned Neddylation inh -25, GC-A act -1, GC-B act 0, PfGluPho inh 70* and PfG6PD confirm 22.
Screening O=C1OC(c2ccccc2)(c2ccc3cc(O)ccc3c2)c2ccccc21 (configuration not stated) returned Neddylation inh -11, GC-A act -18, GC-B act -10, PfGluPho inh 62* and PfG6PD confirm -10.
For CCN(CC)C(=O)CSc1nc(-c2cccs2)cc(-c2cccs2)c1C#N the results were A3A deaminase -3, A3G deaminase 25, Neddylation inh 19, GC-A act -2, GC-B act 6, PfGluPho inh 70* and PfG6PD confirm 15.
`O=c1c2ccc(F)cc2sn1-c1ccccc1` gave Neddylation inh 8, GC-A act 12, GC-B act 4, PfGluPho inh 128*, PfG6PD confirm 106*, Diaphorase 10uM -25 and Diaphorase 30uM 3.
`Cc1ccc(-n2sc3cc(F)ccc3c2=O)c(C)c1` gave Neddylation inh 0, GC-A act 12, GC-B act 11, PfGluPho inh 124*, PfG6PD confirm 104*, Diaphorase 10uM 5 and Diaphorase 30uM 8.
Screening COc1cccc(/C=N/NC(=O)c2c(-c3ccccc3)noc2C)c1OC returned A3A deaminase 1, A3G deaminase -3, GC-A act -4, GC-B act 3 and PfGluPho inh -1.
Screening Oc1ccc(N2CCN(Cc3cc4c(cc3Br)OCCO4)CC2)cc1 returned A3A deaminase 19, A3G deaminase 17, Neddylation inh 9, GC-A act 1, GC-B act 3, PfGluPho inh 74* and PfG6PD confirm 6.
